Laboratory results from PubChem BioAssay AID1454 (National Center for Advancing Translational Sciences (NCATS), 2008).
About 550 (0.42%) of roughly 130,000 compounds were called active. Entries that show only a call come without a potency. Another 4% or so got no clear call; they are omitted. Only a selection was taken, and actives are over-represented in it overall. A number with no mark means an inactive call. The call rests on the fitted dose curve; in most records, active means well fitted inhibition curve with a large enough effect; inconclusive means small, poorly fitted or top-dose-only effect, or effect the other way; inactive means flat fitted curve, though single readings scatter.

Assay: qHTS Assay for Inhibitors of the ERK Signaling Pathway using a Homogeneous Screening Assay; Stimulation with EGF; further: nearly all actives have a fitted effect of over 55% in size
Details: HEK293-V1b, EGF-stimulated phospho-ERK AlphaScreen; series mostly up to 57.5 µM
Description: NIH Chemical Genomics Center [NCGC]
NIH Molecular Libraries Screening Centers Network [MLSCN]
Assay Submitter (PI): Dr. Wei Zheng, NCGC/NIH
The Ras/extracellular-signal-regulated kinase (ERK) mitogen activated protein (MAP) kinase signaling pathway (ERK1/2 cascade) plays a key role in transmitting signals from the cell surface to the nucleus (Nishida and Gotoh 1993; Chang and Karin, 2001). The cascade is initiated by the small G-protein Ras, which recruits Raf from the cytosol, where activation occurs. Alternatively, this pathway can be activated by elevating intracellular cAMP, or by activation of a receptor tyrosine kinase as epidermal growth factor receptor.
Activation of the ERK pathway is essential in increased cell division and cell survival. Sustained and constitutive activation of the ERK pathway, however, has been linked to uncontrolled cell proliferation, increased cell survival, and tumor progression. Thus, the ERK has been as an attractive target for cancer chemotherapy in the past few years (Sebolt-Leopold and Herrera, 2004). Given its physiological and pathological importance, assessment of ERK phosphorylation has been broadly performed in both basic research and drug discovery. Most assays for the measurement of ERK phosphorylation use the antibody-based detection methods, such as western blot and ELISA. These assays require multiple reagent additions with cell wash steps and are not suitable for high throughout screening.
The current cell-based ERK phosphorylation assay was performed using AlphaScreen platform. AlphaScreen is a two bead-based proximity-dependent chemical energy transfer luminescent assay platform. The assay reagents (ERK SureFire(TM) kit) were supplied from TGR BioSciences (Australia). In the presence of specific antibodies, phosphorylated ERK will bring "donor" and "acceptor" beads to a proximity range (<200 nm), and subsequently lead a chemical luminescent reaction upon exciting donor beads with 680 nm laser. To exclude the assay-related false positives, we used a biotinylated rabbit IgG to perform counter-screen. The biotinylated antibody mimics the phosphorylated ERK1/2 for bringing streptavidin coated beads and protein-A coated beads to a proximity range for the AlphaScreen detection.
NCGC Assay Protocol Summary:
HEK293 cells stably expressing type-1 vasopressin receptor (V1b) were maintained in DMEM medium (Invitrogen, Carlsbad, CA) at 37C under a humidified atmosphere containing 5% CO2 and 95% air. The medium contained 10% FBS, 2 mM L-glutamine, non-essential amino acid, pyruvate and 50 U/ml penicillin and 50 ug/ml streptomycin (Invitrogen). The aliquots of frozen cells were stored at -135C and used for the compound screening. All compounds were screened as titrations from 0.6 nM to 46 uM final concentration. Epidermal growth factor (EGF) was used to stimulate the ERK phosphorylation pathway. The ERK phosphorylation in cells was determined using an AlphaScreen assay kit provided by […]. Data were normalized to the controls for basal activity (DMSO only) and 100% activation (25 nM EGF). AC50 values were determined from concentration-response data modeled with the standard Hill equation.
(1) Seed 4 ul/well of resuspended frozen HEK293 cells containing 2000 cells in white 1536-well plates for overnight with 1% FBS at 37C under a humidified atmosphere containing 5% CO2 and 95% air.
(2) Add 23 nL compounds in DMSO solution. The final titration was 0.6 nM to 46 uM.
(3) Incubate at 37C for 30 min.
(4) Dispense 0.5uL EGF (25 nM in final)
(5) Incubate at 37C for 5 min.
(6) Dispense 0.5uL of 1:2 diluted 5x lysis buffer.
(7) Incubate at 37C for 10 min.
(8) Dispense 1.5uL of mixture of activation buffer and reaction buffer with AlphaScreen beads (streptavidin donor beads and protein-A acceptor beads, 10 ng/well for each).
(9) Incubate at room temperature for 5 hr.
(10) Detect the assay plate in an EnVision plate reader (PerkinElmer) using the AlphaScreen detection mode.
[…]
Potency means the concentration at half of the fitted maximal effect.

Row | SMILES | Potency | activity change, negative = inhibition
1 | COc1ccc(-n2c(O)c(C(C)=Nc3ccc4c(c3)CCC4)c(=O)[nH]c2=O)cc1 | – | inactive
2 | Cc1cc(-c2n[nH]c(=S)n2-c2ccc(C)c(C)c2)no1 | 3.98 µM (active) | –
3 | CC(=O)Cc1ccc(OC(C)C)cc1 | – | inactive
4 | CCCCCCCCCCCCn1ccc(=N)cc1 | 22.4 µM (active) | –
5 | O=c1[nH]c(=O)n(CCc2ccc(F)cc2)c(O)c1/C=N/N1CCCCC1 | – | inactive
6 | O=c1[nH]c(=O)n(-c2ccc(F)cc2)c(O)c1C=NCCN1CCCCC1 | – | inactive
7 | N#Cc1c(Cl)c(Cl)c(Cl)c(C#N)c1Cl | 3.98 µM (active) | –
8 | CNC(=O)Nc1ccc(C(O)(C(=O)OC)C(F)(F)F)cc1 (stereo not given) | – | inactive
9 | Fc1ccc(C2N3CCCN23)cc1 (stereo not given) | – | inactive
10 | CCCCC(=O)N/N=C/c1c(O)n(-c2ccccc2)c(=O)[nH]c1=O | – | inactive
11 | CCCCC/C=C\C/C=C\C/C=C\C=C\[C@H](CCCC(=O)O)OO | – | -6.51% [at 11.5 µM]
12 | C1CC[C@H]([C@@]23C[C@H](C[C@H]4CCCN[C@H]42)[C@@H]2CCCCN2C3)NC1 | – | -0.522% [at 11.5 µM]
13 | COC1=C[C@]23CCCN2CCc2cc4c(cc2[C@@H]3[C@@H]1O)OCO4 | – | -6.17% [at 11.5 µM]
14 | CN1CCN(/N=C/c2c[nH]c3ccccc23)CC1 | – | inactive
15 | O=C1CC(=O)N(Cc2ccccc2)C(=O)N1CCCCCCN1C(=O)CC(=O)N(Cc2ccccc2)C1=O | – | inactive
